Measurements published in ChEMBL document CHEMBL1157539, “Thousands of chemical starting points for antimalarial lead identification” (Nature, 2010).

system: Plasmodium falciparum; test: GSK_TCMDC: Inhibition of Plasmodium falciparum 3D7 in whole red blood cells, using parasite LDH activity as an index of growth. Test compounds present at 2uM; assay type: functional

| SMILES | Inhibition [%] |
| --- | --- |
| Clc1ccc2c(Cl)c(CNCCCNc3nc4ccccc4[nH]3)[nH]c2c1 | 100 |
| COc1cc2c(c(OC)c1[N+](=O)[O-])C=CC1(O2)N(C)c2ccc([N+](=O)[O-])cc2C1(C)C (stereo not given) | 92 |
| COc1c(CN2CCOCC2)cccc1-c1cc2c(-c3ccc(C(=O)O)c(C(C)C)c3)ccnc2[nH]1.O=C(O)C(F)(F)F | 98 |
| COc1cc(-c2ccccc2)ccc1C(=O)Nc1ccc2c(c1)N(C)CCC2 | 85 |
| CCOc1cc(C)ccc1C1CCN(CCCCNC(=O)c2nc(-c3ccc(C(F)(F)F)cc3)[nH]c2C)CC1.Cl | 100 |
| Br.CC1(C)NC(N)=NC(=N)N1OCCCOc1ccc([N+](=O)[O-])cc1 | 94 |
| FC(F)(F)c1ccc2[nH]c(-c3ccc(-c4cccc(CNCCc5ccncc5)c4)s3)nc2c1.O=C(O)C(F)(F)F | 100 |
| O=C(Nc1ccccc1)N(Cc1ccc(-c2ccc(CNC3CCCC3)cc2)cc1)C1CCN(Cc2ccccc2)CC1.O=C(O)C(F)(F)F | 100 |
| O=C(/C=C/c1ccc(Cl)c(Cl)c1)NCCCCCN1CCC(C(=O)Nc2ccc(Cl)c(Cl)c2)CC1 | 98 |
| CCC(ON1C(N)=NC(N)=NC1(C)C)c1ccccc1 (stereo not given) | 96 |
| O=C(NCCc1cccc(F)c1)c1ccc(N2CCN(c3ccncc3)CC2)cn1.O=C(O)C(F)(F)F | 94 |
| Cl.c1ccc2ncc(CNCCCCCCCCNCc3cnc4ccccc4c3)cc2c1 | 88 |
| Cc1ccc(NC(=O)c2cccc(C#N)c2)cc1-c1ccc(C(=O)Nc2ccncc2)cc1 | 94 |
| CC(C)COc1ccc(C(O)C(CN2CCCCC2)c2ccccc2)cc1 (stereo not given) | 93 |
| COc1ccc2nc3cc(Cl)ccc3c(NCCCCN3CCNCC3)c2c1.Cl | 100 |
| COc1ccc2ncc(F)c(CCN3CC(O)C(CNCc4ccc5c(c4)OCCO5)C3)c2n1.Cl (stereo not given) | 94 |
| c1ccc(Oc2ccc(Nc3nc(NCCc4c[nH]cn4)nc(NC4CCCC4)n3)cc2)cc1 | 97 |
| N#Cc1cccc(NC(=O)Nc2cccc(-c3cccc(-c4nc5ccccc5[nH]4)c3)c2)c1 | 100 |
| CN(C(=O)Nc1ccc(C(F)(F)F)cc1)C1CCN(CCCCCNC(=O)/C=C/c2ccc(Cl)c(Cl)c2)CC1 | 100 |
| Cl.Nc1ccc(-c2nc3c(ccc4ccccc43)[nH]2)cc1 | 84 |

| SMILES | Inhibition [%] |
| --- | --- |
| CN(CCN)Cc1ccc(-c2ccc(-c3nc4cc(C(F)(F)F)ccc4[nH]3)s2)cc1.O=C(O)C(F)(F)F | 98 |
| O=C(/C=C/c1ccc(Cl)c(Cl)c1)NCCCCCCN1CCN(C(=O)Nc2ccc(Cl)c(C(F)(F)F)c2)CC1 | 99 |
| Cc1cc(O)nc(NC#N)n1 | 99 |
| COc1ccc(C(F)(F)F)cc1N1CCN(CCCCNC(=O)c2ccc(NC(=O)c3ccc(Cl)cc3)cc2)CC1 | 94 |
| O=C(Nc1cccc(C2=NCCN2)c1)Nc1cccc(C2=NCCN2)c1 [IMIDOCARB] | 98 |
| CN(C)CCNCc1ccc(-c2ccc3c(Nc4ccc(Oc5ccccc5)cc4)ccnc3c2)o1 | 100 |
| N#Cc1cccc(-c2nc(NCc3cccc(C(F)(F)F)c3)nn2-c2cccc(C(F)(F)F)c2)c1 | 94 |
| C=C1N(C)c2cc([N+](=O)[O-])c(N)cc2C1(C)C | 98 |
| CCC(=Cc1cccc([N+](=O)[O-])c1)C(=O)NCC1CCN(c2nc3cc(OC)c(OC)cc3c(=N)[nH]2)CC1.Cl | 100 |
| O=C(Nc1ccc(F)cc1)c1nc2ccccc2nc1Cl | 80 |
| O=C(Nc1ccc(Cl)cc1)NC1CCN(CCCCCNC(=O)C2CC2c2ccc(Cl)c(Cl)c2)CC1 (stereo not given) | 100 |
| CC(C)(C)c1cc(NC2CC2)nc(-c2ccccn2)n1 | 94 |
| COc1ccc(Nc2nc(N/N=C/c3cc(Br)ccc3O)nc(Nc3ccc([N+](=O)[O-])cc3)n2)cc1 | 97 |
| CCCCCCP(=O)(COc1ccc(CCN(CC(O)COc2cccc3[nH]c(C(N)=O)cc23)CC(O)COc2cccc3[nH]c(C(N)=O)cc23)cc1)OCCCC (stereo not given) | 99 |
| COc1ccc2nccc([C@@H](O)CN3CCC(NCc4nc5ccc(F)cc5[nH]4)CC3)c2c1.O=C(O)C(=O)O | 100 |
| Cc1cc(N[C@@H](Cc2ccccc2)C(=O)NC2CCCC2)nc(NCCOc2ccccc2)n1.O=C(O)C(F)(F)F | 98 |
| COc1ccc(O)cc1Cc1cnc2nc(N)nc(N)c2c1C | 92 |
| Cc1cccc2nc(-c3cccc(-c4ccc(NC(=O)c5cnccc5C(F)(F)F)cc4)c3)[nH]c12 | 100 |
| Cc1cc(Nc2ccc(O)cc2)nc2cccc(O)c12 | 99 |
| CCOc1c(OC)ccc2c1CCN(CCN1CCC(CNC(=O)c3ccc(-c4ccc(C(F)(F)F)cc4)cc3)CC1)C2 | 100 |

system: Plasmodium falciparum; test: GSK_TCMDC: Inhibition of Plasmodium falciparum Dd2 in whole red blood cells, using parasite LDH activity as an index of growth. Test compounds present at 2uM; assay type: functional

| SMILES | Inhibition [%] |
| --- | --- |
| Clc1ccc2c(Cl)c(CNCCCNc3nc4ccccc4[nH]3)[nH]c2c1 | 7 |
| COc1cc2c(c(OC)c1[N+](=O)[O-])C=CC1(O2)N(C)c2ccc([N+](=O)[O-])cc2C1(C)C (stereo not given) | 89 |
| COc1c(CN2CCOCC2)cccc1-c1cc2c(-c3ccc(C(=O)O)c(C(C)C)c3)ccnc2[nH]1.O=C(O)C(F)(F)F | 90 |
| COc1cc(-c2ccccc2)ccc1C(=O)Nc1ccc2c(c1)N(C)CCC2 | 75 |
| CCOc1cc(C)ccc1C1CCN(CCCCNC(=O)c2nc(-c3ccc(C(F)(F)F)cc3)[nH]c2C)CC1.Cl | 98 |
| Br.CC1(C)NC(N)=NC(=N)N1OCCCOc1ccc([N+](=O)[O-])cc1 | 80 |
| FC(F)(F)c1ccc2[nH]c(-c3ccc(-c4cccc(CNCCc5ccncc5)c4)s3)nc2c1.O=C(O)C(F)(F)F | 95 |
| O=C(Nc1ccccc1)N(Cc1ccc(-c2ccc(CNC3CCCC3)cc2)cc1)C1CCN(Cc2ccccc2)CC1.O=C(O)C(F)(F)F | 61 |
| O=C(/C=C/c1ccc(Cl)c(Cl)c1)NCCCCCN1CCC(C(=O)Nc2ccc(Cl)c(Cl)c2)CC1 | 0 |
| CCC(ON1C(N)=NC(N)=NC1(C)C)c1ccccc1 (stereo not given) | 0 |
| O=C(NCCc1cccc(F)c1)c1ccc(N2CCN(c3ccncc3)CC2)cn1.O=C(O)C(F)(F)F | 7 |
| Cl.c1ccc2ncc(CNCCCCCCCCNCc3cnc4ccccc4c3)cc2c1 | 4 |
| Cc1ccc(NC(=O)c2cccc(C#N)c2)cc1-c1ccc(C(=O)Nc2ccncc2)cc1 | 64 |
| CC(C)COc1ccc(C(O)C(CN2CCCCC2)c2ccccc2)cc1 (stereo not given) | 89 |
| COc1ccc2nc3cc(Cl)ccc3c(NCCCCN3CCNCC3)c2c1.Cl | 75 |
| COc1ccc2ncc(F)c(CCN3CC(O)C(CNCc4ccc5c(c4)OCCO5)C3)c2n1.Cl (stereo not given) | 35 |
| c1ccc(Oc2ccc(Nc3nc(NCCc4c[nH]cn4)nc(NC4CCCC4)n3)cc2)cc1 | 23 |
| N#Cc1cccc(NC(=O)Nc2cccc(-c3cccc(-c4nc5ccccc5[nH]4)c3)c2)c1 | 96 |
| CN(C(=O)Nc1ccc(C(F)(F)F)cc1)C1CCN(CCCCCNC(=O)/C=C/c2ccc(Cl)c(Cl)c2)CC1 | 38 |
| Cl.Nc1ccc(-c2nc3c(ccc4ccccc43)[nH]2)cc1 | 51 |

| SMILES | Inhibition [%] |
| --- | --- |
| CN(CCN)Cc1ccc(-c2ccc(-c3nc4cc(C(F)(F)F)ccc4[nH]3)s2)cc1.O=C(O)C(F)(F)F | 98 |
| O=C(/C=C/c1ccc(Cl)c(Cl)c1)NCCCCCCN1CCN(C(=O)Nc2ccc(Cl)c(C(F)(F)F)c2)CC1 | 43 |
| Cc1cc(O)nc(NC#N)n1 | 3 |
| COc1ccc(C(F)(F)F)cc1N1CCN(CCCCNC(=O)c2ccc(NC(=O)c3ccc(Cl)cc3)cc2)CC1 | 1 |
| O=C(Nc1cccc(C2=NCCN2)c1)Nc1cccc(C2=NCCN2)c1 [IMIDOCARB] | 99 |
| CN(C)CCNCc1ccc(-c2ccc3c(Nc4ccc(Oc5ccccc5)cc4)ccnc3c2)o1 | 99 |
| N#Cc1cccc(-c2nc(NCc3cccc(C(F)(F)F)c3)nn2-c2cccc(C(F)(F)F)c2)c1 | 88 |
| C=C1N(C)c2cc([N+](=O)[O-])c(N)cc2C1(C)C | 83 |
| CCC(=Cc1cccc([N+](=O)[O-])c1)C(=O)NCC1CCN(c2nc3cc(OC)c(OC)cc3c(=N)[nH]2)CC1.Cl | 62 |
| O=C(Nc1ccc(F)cc1)c1nc2ccccc2nc1Cl | 62 |
| O=C(Nc1ccc(Cl)cc1)NC1CCN(CCCCCNC(=O)C2CC2c2ccc(Cl)c(Cl)c2)CC1 (stereo not given) | 18 |
| CC(C)(C)c1cc(NC2CC2)nc(-c2ccccn2)n1 | 79 |
| COc1ccc(Nc2nc(N/N=C/c3cc(Br)ccc3O)nc(Nc3ccc([N+](=O)[O-])cc3)n2)cc1 | 37 |
| CCCCCCP(=O)(COc1ccc(CCN(CC(O)COc2cccc3[nH]c(C(N)=O)cc23)CC(O)COc2cccc3[nH]c(C(N)=O)cc23)cc1)OCCCC (stereo not given) | 97 |
| COc1ccc2nccc([C@@H](O)CN3CCC(NCc4nc5ccc(F)cc5[nH]4)CC3)c2c1.O=C(O)C(=O)O | 4 |
| Cc1cc(N[C@@H](Cc2ccccc2)C(=O)NC2CCCC2)nc(NCCOc2ccccc2)n1.O=C(O)C(F)(F)F | 48 |
| COc1ccc(O)cc1Cc1cnc2nc(N)nc(N)c2c1C | 97 |
| Cc1cccc2nc(-c3cccc(-c4ccc(NC(=O)c5cnccc5C(F)(F)F)cc4)c3)[nH]c12 | 37 |
| Cc1cc(Nc2ccc(O)cc2)nc2cccc(O)c12 | 28 |
| CCOc1c(OC)ccc2c1CCN(CCN1CCC(CNC(=O)c3ccc(-c4ccc(C(F)(F)F)cc4)cc3)CC1)C2 | 21 |
